# ± gives the standard deviation.
# T1: HaloTag-ATRX ADD domain (163-292)
# T1 chain: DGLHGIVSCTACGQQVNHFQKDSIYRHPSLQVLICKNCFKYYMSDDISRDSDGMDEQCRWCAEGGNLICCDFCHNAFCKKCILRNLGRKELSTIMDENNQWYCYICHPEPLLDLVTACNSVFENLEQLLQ
# Key:
# Test in all cases: peptide microarray binding signal (635 nm), min-max normalized on array (fraction of array maximum); higher = stronger binding
# [1] = target: T1, HaloTag-ATRX ADD domain (163-292)
# Experimental: (§1)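 Histone 13-mer peptides were synthesized as cellulose conjugates with a C-terminal 20-atom PEG linker and printed in triplicate on nitrocellulose. The sequence given is the unmodified backbone; PTMs (Kme1/2/3, Kac, Sph/Tph, Rme/Rme2a/Rme2s, Rcit) are listed in the label and the 'peptide modifications' condition. Slides were probed at 4 °C for 1 h with biotin-labelled (HQ)5-HaloTag reader fusions (ATRX-ADD, ING2-PHD) then streptavidin-Alexa647, or with rabbit histone antibodies then anti-rabbit Alexa647. The mean 635 nm signal of the triplicate spots was scaled 0-1 between the lowest and highest values on each array.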
# [2] = target: HaloTag-ING2 PHD (mouse Ing2 200-280)
# Experimental: as §1
# [3] = target: anti-H3K4me3 antibody ab8580
# Experimental: as §1
# [4] = target: anti-H3K9me3 antibody ab8898
# Experimental: as §1
# [5] = peptide region: H2B 7-19, binder concentration: 1:2,000 dilution
# [6] = peptide region: H2B 7-19, binder concentration: 1:10,000 dilution
# [7] = peptide region: H2B 7-19, peptide modifications: H2BK11ac H2BK12ac H2BK15ac H2BK16ac, binder concentration: 1:2,000 dilution
# [8] = peptide region: H2B 7-19, peptide modifications: H2BK11ac H2BK12ac H2BK15ac H2BK16ac, binder concentration: 1:10,000 dilution
# [9] = peptide region: H2B 1-13, peptide modifications: H2BK5ac H2BS6ph H2BK11ac, binder concentration: 1:2,000 dilution
# [10] = peptide region: H2B 1-13, peptide modifications: H2BK5ac H2BS6ph H2BK11ac, binder concentration: 1:10,000 dilution
# [11] = peptide region: H2B 1-13, peptide modifications: H2BK5ac, binder concentration: 1:2,000 dilution
# [12] = peptide region: H2B 1-13, peptide modifications: H2BK5ac, binder concentration: 1:10,000 dilution
# [13] = peptide region: H2A 11-23, peptide modifications: H2AT16ph, binder concentration: 1:2,000 dilution
# [14] = peptide region: H2A 11-23, peptide modifications: H2AT16ph, binder concentration: 1:10,000 dilution
binder,measurement,setting,value
APAPKKGSKKAVT [H2B 7-19 A P A P K K G S K K A V T],peptide microarray binding signal,"[1]; peptide region: H2B 7-19, binder concentration: 50 nM",0.002382 ± 1.1e-05
same,peptide microarray binding signal,"[1]; peptide region: H2B 7-19, binder concentration: 500 nM",0.00743 ± 0.0029
same,peptide microarray binding signal,"[2]; peptide region: H2B 7-19, binder concentration: 10 nM",0.00328 ± 6.2e-05
same,peptide microarray binding signal,"[2]; peptide region: H2B 7-19, binder concentration: 100 nM",0.00283 ± 4.6e-05
same,peptide microarray binding signal,[3]; [5],0.0043 ± 0.0018
same,peptide microarray binding signal,[3]; [6],0.00114 ± 1.2e-05
same,peptide microarray binding signal,[4]; [5],0.00116 ± 9.9e-05
same,peptide microarray binding signal,[4]; [6],0.001211 ± 1.2e-05
APAPKKGSKKAVT [H2B 7-19 A P A P Kac Kac G S Kac Kac A V T],peptide microarray binding signal,"[1]; peptide region: H2B 7-19, peptide modifications: H2BK11ac H2BK12ac H2BK15ac H2BK16ac, binder concentration: 50 nM",0.0047 ± 0.00016
same,peptide microarray binding signal,"[1]; peptide region: H2B 7-19, peptide modifications: H2BK11ac H2BK12ac H2BK15ac H2BK16ac, binder concentration: 500 nM",0.00329 ± 0.00049
same,peptide microarray binding signal,"[2]; peptide region: H2B 7-19, peptide modifications: H2BK11ac H2BK12ac H2BK15ac H2BK16ac, binder concentration: 10 nM",0.00555 ± 0.00016
same,peptide microarray binding signal,"[2]; peptide region: H2B 7-19, peptide modifications: H2BK11ac H2BK12ac H2BK15ac H2BK16ac, binder concentration: 100 nM",0.00524 ± 0.00027
same,peptide microarray binding signal,[3]; [7],0.000264 ± 1e-05
same,peptide microarray binding signal,[3]; [8],0.000742 ± 1.3e-05
same,peptide microarray binding signal,[4]; [7],0.000982 ± 5.2e-05
same,peptide microarray binding signal,[4]; [8],0.00167 ± 2.8e-05
PEPAKSAPAPKKG [H2B 1-13 P E P A Kac Sph A P A P Kac K G],peptide microarray binding signal,"[1]; peptide region: H2B 1-13, peptide modifications: H2BK5ac H2BS6ph H2BK11ac, binder concentration: 50 nM",0.0021 ± 2.5e-05
same,peptide microarray binding signal,"[1]; peptide region: H2B 1-13, peptide modifications: H2BK5ac H2BS6ph H2BK11ac, binder concentration: 500 nM",0.00276 ± 5.8e-05
same,peptide microarray binding signal,"[2]; peptide region: H2B 1-13, peptide modifications: H2BK5ac H2BS6ph H2BK11ac, binder concentration: 10 nM",0.00603 ± 0.00058
same,peptide microarray binding signal,"[2]; peptide region: H2B 1-13, peptide modifications: H2BK5ac H2BS6ph H2BK11ac, binder concentration: 100 nM",0.00206 ± 5.4e-05
same,peptide microarray binding signal,[3]; [9],0.00364 ± 0.00027
same,peptide microarray binding signal,[3]; [10],0.00131 ± 3.4e-05
same,peptide microarray binding signal,[4]; [9],0.00131 ± 4.4e-05
same,peptide microarray binding signal,[4]; [10],0.00185 ± 8e-05
PEPAKSAPAPKKG [H2B 1-13 P E P A Kac S A P A P K K G],peptide microarray binding signal,"[1]; peptide region: H2B 1-13, peptide modifications: H2BK5ac, binder concentration: 50 nM",0.005486 ± 3.9e-05
same,peptide microarray binding signal,"[1]; peptide region: H2B 1-13, peptide modifications: H2BK5ac, binder concentration: 500 nM",0.0105 ± 0.00072
same,peptide microarray binding signal,"[2]; peptide region: H2B 1-13, peptide modifications: H2BK5ac, binder concentration: 10 nM",0.0119 ± 0.00078
same,peptide microarray binding signal,"[2]; peptide region: H2B 1-13, peptide modifications: H2BK5ac, binder concentration: 100 nM",0.0115 ± 0.00093
same,peptide microarray binding signal,[3]; [11],0.00421 ± 0.0021
same,peptide microarray binding signal,[3]; [12],0.00137 ± 4.9e-05
same,peptide microarray binding signal,[4]; [11],0.00192 ± 0.00022
same,peptide microarray binding signal,[4]; [12],0.0019 ± 0.00011
RAKAKTRSSRAGL [H2A 11-23 R A K A K Tph R S S R A G L],peptide microarray binding signal,"[1]; peptide region: H2A 11-23, peptide modifications: H2AT16ph, binder concentration: 50 nM",0.0047 ± 9.3e-05
same,peptide microarray binding signal,"[1]; peptide region: H2A 11-23, peptide modifications: H2AT16ph, binder concentration: 500 nM",0.00824 ± 0.00034
same,peptide microarray binding signal,"[2]; peptide region: H2A 11-23, peptide modifications: H2AT16ph, binder concentration: 10 nM",0.00364
same,peptide microarray binding signal,"[2]; peptide region: H2A 11-23, peptide modifications: H2AT16ph, binder concentration: 100 nM",0.00794 ± 0.00055
same,peptide microarray binding signal,[3]; [13],0.000472 ± 1.2e-05
same,peptide microarray binding signal,[3]; [14],0.000913
same,peptide microarray binding signal,[4]; [13],0.000347 ± 7e-06
same,peptide microarray binding signal,[4]; [14],0.000807 ± 1.5e-05
